Source: the supplement of paper PMC4022240
± gives the standard deviation.

Tests used:
Experiment in all cases: peptide microarray binding signal (635 nm), min-max normalized on array (fraction of array maximum); higher = stronger binding
Conditions in all cases: peptide region: H3 20-32
[1] = biological target: T1, HaloTag-ATRX ADD domain (163-292)
T1 chain: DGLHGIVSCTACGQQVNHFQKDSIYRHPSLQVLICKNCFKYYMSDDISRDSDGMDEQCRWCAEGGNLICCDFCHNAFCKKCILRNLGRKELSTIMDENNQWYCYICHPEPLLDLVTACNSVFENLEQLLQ
In short: (§1)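 Arrays carried histone 13-mer peptide–cellulose conjugates printed in triplicate on nitrocellulose alongside a Cy3 tracer. After overnight blocking at 4°C, they were incubated for 1 h at 4°C with biotin-labelled HaloTag reader fusions (10 nM to 1 μM) plus streptavidin-Alexa Fluor 647, or with rabbit histone antibodies (1:10,000 to 1:2,000) plus anti-rabbit Alexa 647. Scanning on an Axon GenePix 4000B used 635 nm for signal and 532 nm for misprints. The binding signal reported is each triplicate's mean spot intensity after per-library min-max scaling.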

[2] = biological target: HaloTag-ING2 PHD (mouse Ing2 200-280)
In short: as §1

[3] = biological target: anti-H3K4me3 antibody ab8580
In short: as §1

[4] = biological target: anti-H3K9me3 antibody ab8898
In short: as §1

[5] = peptide modifications: H3K23me2 H3K27ac, binder concentration: 1:2,000 dilution
[6] = peptide modifications: H3K23me2 H3K27ac, binder concentration: 1:10,000 dilution
[7] = peptide modifications: H3K23me2 H3K27me3, binder concentration: 1:2,000 dilution
[8] = peptide modifications: H3K23me2 H3K27me3, binder concentration: 1:10,000 dilution
[9] = peptide modifications: H3K23me2, binder concentration: 1:2,000 dilution
[10] = peptide modifications: H3K23me2, binder concentration: 1:10,000 dilution
[11] = peptide modifications: H3K23me3 H3K27me2, binder concentration: 1:2,000 dilution
[12] = peptide modifications: H3K23me3 H3K27me2, binder concentration: 1:10,000 dilution
[13] = peptide modifications: H3K23me3 H3K27ac, binder concentration: 1:2,000 dilution
[14] = peptide modifications: H3K23me3 H3K27ac, binder concentration: 1:10,000 dilution
[15] = peptide modifications: H3K23me2 H3K27me1, binder concentration: 1:2,000 dilution
[16] = peptide modifications: H3K23me2 H3K27me1, binder concentration: 1:10,000 dilution
[17] = peptide modifications: H3K23me3, binder concentration: 1:2,000 dilution
[18] = peptide modifications: H3K23me3, binder concentration: 1:10,000 dilution
[19] = peptide modifications: H3K23me3 H3K27me3, binder concentration: 1:2,000 dilution
[20] = peptide modifications: H3K23me3 H3K27me3, binder concentration: 1:10,000 dilution
[21] = peptide modifications: H3K23me2 H3K27me2, binder concentration: 1:2,000 dilution
[22] = peptide modifications: H3K23me2 H3K27me2, binder concentration: 1:10,000 dilution
[23] = peptide modifications: H3K23me3 H3K27me1, binder concentration: 1:2,000 dilution
[24] = peptide modifications: H3K23me3 H3K27me1, binder concentration: 1:10,000 dilution

LATKAARKSAPAT [H3 20-32 L A T Kme2 A A R Kac S A P A T]
peptide microarray binding signal ([1]; peptide modifications: H3K23me2 H3K27ac, binder concentration: 50 nM): 0.008464 ± 6.7e-05
peptide microarray binding signal ([1]; peptide modifications: H3K23me2 H3K27ac, binder concentration: 500 nM): 0.01538 ± 0.00011
peptide microarray binding signal ([2]; peptide modifications: H3K23me2 H3K27ac, binder concentration: 10 nM): 0.0514 ± 0.0022
peptide microarray binding signal ([2]; peptide modifications: H3K23me2 H3K27ac, binder concentration: 100 nM): 0.0701 ± 0.0049
peptide microarray binding signal [3, 5]: 0.0156 ± 0.00055
peptide microarray binding signal [3, 6]: 0.0145 ± 0.00025
peptide microarray binding signal [4, 5]: 0.0072 ± 0.0012
peptide microarray binding signal [4, 6]: 0.00513 ± 0.00017

LATKAARKSAPAT [H3 20-32 L A T Kme2 A A R Kme3 S A P A T]
peptide microarray binding signal ([1]; peptide modifications: H3K23me2 H3K27me3, binder concentration: 50 nM): 0.0058 ± 9.2e-05
peptide microarray binding signal ([1]; peptide modifications: H3K23me2 H3K27me3, binder concentration: 500 nM): 0.00581 ± 0.00013
peptide microarray binding signal ([2]; peptide modifications: H3K23me2 H3K27me3, binder concentration: 10 nM): 0.01343 ± 4.8e-05
peptide microarray binding signal ([2]; peptide modifications: H3K23me2 H3K27me3, binder concentration: 100 nM): 0.0205 ± 0.00075
peptide microarray binding signal [3, 7]: 0.02482 ± 0.00013
peptide microarray binding signal [3, 8]: 0.0215 ± 0.00042
peptide microarray binding signal [4, 7]: 0.0892 ± 0.0073
peptide microarray binding signal [4, 8]: 0.0609 ± 0.0066

LATKAARKSAPAT [H3 20-32 L A T Kme2 A A R K S A P A T]
peptide microarray binding signal ([1]; peptide modifications: H3K23me2, binder concentration: 50 nM): 0.00671 ± 0.00021
peptide microarray binding signal ([1]; peptide modifications: H3K23me2, binder concentration: 500 nM): 0.0138 ± 0.00038
peptide microarray binding signal ([2]; peptide modifications: H3K23me2, binder concentration: 10 nM): 0.0263 ± 0.0081
peptide microarray binding signal ([2]; peptide modifications: H3K23me2, binder concentration: 100 nM): 0.0536 ± 0.02
peptide microarray binding signal [3, 9]: 0.00836 ± 0.0018
peptide microarray binding signal [3, 10]: 0.0156 ± 0.0071
peptide microarray binding signal [4, 9]: 0.00609 ± 0.0003
peptide microarray binding signal [4, 10]: 0.00479 ± 0.00052

LATKAARKSAPAT [H3 20-32 L A T Kme3 A A R Kme2 S A P A T]
peptide microarray binding signal ([1]; peptide modifications: H3K23me3 H3K27me2, binder concentration: 50 nM): 0.00871 ± 0.00075
peptide microarray binding signal ([1]; peptide modifications: H3K23me3 H3K27me2, binder concentration: 500 nM): 0.0107 ± 0.0013
peptide microarray binding signal ([2]; peptide modifications: H3K23me3 H3K27me2, binder concentration: 10 nM): 0.0148 ± 0.0008
peptide microarray binding signal ([2]; peptide modifications: H3K23me3 H3K27me2, binder concentration: 100 nM): 0.0242 ± 0.0018
peptide microarray binding signal [3, 11]: 0.0639 ± 0.034
peptide microarray binding signal [3, 12]: 0.0807 ± 0.021
peptide microarray binding signal [4, 11]: 0.0464 ± 0.016
peptide microarray binding signal [4, 12]: 0.0257 ± 0.0034

LATKAARKSAPAT [H3 20-32 L A T Kme3 A A R Kac S A P A T]
peptide microarray binding signal ([1]; peptide modifications: H3K23me3 H3K27ac, binder concentration: 50 nM): 0.00665 ± 0.00019
peptide microarray binding signal ([1]; peptide modifications: H3K23me3 H3K27ac, binder concentration: 500 nM): 0.0131 ± 0.00029
peptide microarray binding signal ([2]; peptide modifications: H3K23me3 H3K27ac, binder concentration: 10 nM): 0.0614 ± 0.0049
peptide microarray binding signal ([2]; peptide modifications: H3K23me3 H3K27ac, binder concentration: 100 nM): 0.0929 ± 0.0012
peptide microarray binding signal [3, 13]: 0.18 ± 0.021
peptide microarray binding signal [3, 14]: 0.218 ± 0.01
peptide microarray binding signal [4, 13]: 0.11 ± 0.011
peptide microarray binding signal [4, 14]: 0.042 ± 0.002

LATKAARKSAPAT [H3 20-32 L A T Kme2 A A R Kme S A P A T]
peptide microarray binding signal ([1]; peptide modifications: H3K23me2 H3K27me1, binder concentration: 50 nM): 0.00715 ± 0.00054
peptide microarray binding signal ([1]; peptide modifications: H3K23me2 H3K27me1, binder concentration: 500 nM): 0.0135 ± 0.00043
peptide microarray binding signal ([2]; peptide modifications: H3K23me2 H3K27me1, binder concentration: 10 nM): 0.0174 ± 0.00096
peptide microarray binding signal ([2]; peptide modifications: H3K23me2 H3K27me1, binder concentration: 100 nM): 0.0216 ± 0.00093
peptide microarray binding signal [3, 15]: 0.00978 ± 0.0012
peptide microarray binding signal [3, 16]: 0.0104 ± 0.00071
peptide microarray binding signal [4, 15]: 0.00618 ± 0.00062
peptide microarray binding signal [4, 16]: 0.00628 ± 0.00021

LATKAARKSAPAT [H3 20-32 L A T Kme3 A A R K S A P A T]
peptide microarray binding signal ([1]; peptide modifications: H3K23me3, binder concentration: 50 nM): 0.00323 ± 0.00014
peptide microarray binding signal ([1]; peptide modifications: H3K23me3, binder concentration: 500 nM): 0.00476 ± 6.4e-05
peptide microarray binding signal ([2]; peptide modifications: H3K23me3, binder concentration: 10 nM): 0.00931 ± 0.00034
peptide microarray binding signal ([2]; peptide modifications: H3K23me3, binder concentration: 100 nM): 0.0181 ± 0.00055
peptide microarray binding signal [3, 17]: 0.0211 ± 0.0028
peptide microarray binding signal [3, 18]: 0.0168 ± 0.00023
peptide microarray binding signal [4, 17]: 0.0113 ± 0.0027
peptide microarray binding signal [4, 18]: 0.00634 ± 0.00064

LATKAARKSAPAT [H3 20-32 L A T Kme3 A A R Kme3 S A P A T]
peptide microarray binding signal ([1]; peptide modifications: H3K23me3 H3K27me3, binder concentration: 50 nM): 0.00527 ± 0.00011
peptide microarray binding signal ([1]; peptide modifications: H3K23me3 H3K27me3, binder concentration: 500 nM): 0.00571 ± 0.00016
peptide microarray binding signal ([2]; peptide modifications: H3K23me3 H3K27me3, binder concentration: 10 nM): 0.0186 ± 0.00059
peptide microarray binding signal ([2]; peptide modifications: H3K23me3 H3K27me3, binder concentration: 100 nM): 0.0317 ± 0.00033
peptide microarray binding signal [3, 19]: 0.0764 ± 0.0055
peptide microarray binding signal [3, 20]: 0.116 ± 0.014
peptide microarray binding signal [4, 19]: 0.115 ± 0.01
peptide microarray binding signal [4, 20]: 0.08 ± 0.0081

LATKAARKSAPAT [H3 20-32 L A T Kme2 A A R Kme2 S A P A T]
peptide microarray binding signal ([1]; peptide modifications: H3K23me2 H3K27me2, binder concentration: 50 nM): 0.00511 ± 6.7e-05
peptide microarray binding signal ([1]; peptide modifications: H3K23me2 H3K27me2, binder concentration: 500 nM): 0.00781 ± 0.00026
peptide microarray binding signal ([2]; peptide modifications: H3K23me2 H3K27me2, binder concentration: 10 nM): 0.0143 ± 0.0011
peptide microarray binding signal ([2]; peptide modifications: H3K23me2 H3K27me2, binder concentration: 100 nM): 0.0265 ± 0.003
peptide microarray binding signal [3, 21]: 0.001114 ± 9.2e-06
peptide microarray binding signal [3, 22]: 0.000799 ± 8.3e-06
peptide microarray binding signal [4, 21]: 0.000861 ± 5.4e-05
peptide microarray binding signal [4, 22]: 0.000692 ± 1.9e-05

LATKAARKSAPAT [H3 20-32 L A T Kme3 A A R Kme S A P A T]
peptide microarray binding signal ([1]; peptide modifications: H3K23me3 H3K27me1, binder concentration: 50 nM): 0.00426 ± 0.00018
peptide microarray binding signal ([1]; peptide modifications: H3K23me3 H3K27me1, binder concentration: 500 nM): 0.00776 ± 0.00023
peptide microarray binding signal ([2]; peptide modifications: H3K23me3 H3K27me1, binder concentration: 10 nM): 0.0209 ± 0.0012
peptide microarray binding signal ([2]; peptide modifications: H3K23me3 H3K27me1, binder concentration: 100 nM): 0.0322 ± 0.00049
peptide microarray binding signal [3, 23]: 0.0821 ± 0.0052
peptide microarray binding signal [3, 24]: 0.0667 ± 0.0068
peptide microarray binding signal [4, 23]: 0.0232 ± 0.0031
peptide microarray binding signal [4, 24]: 0.0156 ± 0.0017
